# H9c2 protect – modulators protecting cardiomyocytes from myocardial damage | 360,000 tested, 0.63% active | H9c2 cardiomyocytes, H2O2 injury protection, ATPLite, 2 h | protection from H2O2 cell death, % at 20 µM;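 active means compounds giving at least 50% protection of heart cells from peroxide-induced death in the single-dose screen, raw or plate-pattern-corrected value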;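 further: 0% = DMSO wells with peroxide and 100% = DMSO wells without peroxide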
# FAS TE block – inhibitors of human fatty acid synthase thioesterase domain; recombinant FAS-TE, OMFH fluorogenic substrate, fluorescence endpoint; inhibition, % at 15 µM; 360,000 tested, 0.67% active; AID 602261;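 active means compounds whose normalised, plate-corrected inhibition of enzyme fluorescence in the single-dose primary screen is 50% or more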;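 further: 0% = DMSO with enzyme and 100% = substrate without enzyme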
# CRFR2-BP ag – agonists of human CRF-binding protein/CRF-R2 receptor complex; HEK293 CRF-R2/CRF-BP, calcium dye fluorescence (FLIPR); percent of saturating CRF peptide response; activation, % at 13.2 µM; 350,000 tested, 0.46% active;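 active means activation of at least 50%, plus an integration ratio under a set limit after plate pattern correction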;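 further: plate controls were neutral control wells without compound for no effect and CRF at EC100 for full effect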
# PfG6PD inh – PfG6PD (Plasmodium falciparum) enzyme inhibition; PfGluPho enzyme, NADPH resazurin-diaphorase fluorescence; inhibition, % at 20 µM; 350,000 tested, 0.78% active;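 active means inhibition reaching at least a set limit at 20 µM in the primary screen, cut at about 59% in these data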;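 further: 0% = DMSO wells with substrate and 100% = DMSO wells lacking glucose-6-phosphate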
# aDG glyco act – alpha-DG glycosylation activation | activation, % at 10 µM | Pro5-aDG cells, alpha-DG glycosylation AlphaScreen (IIH6); 0% Pro5, 100% B10-LARGE cell signal | 360,000 tested, 0.22% active;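 active means activation of at least 8% versus controls, or a plate z-score of at least 8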;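 further: Pro5 are CHO cells carrying HIG-tagged alpha-DG that lacks glycosylation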
# CRFBP-R2 block – blocks CRF-induced signaling of the CRF-BP/CRF-R2 complex; 350,000 tested, 0.59% active; HEK293 CRF-R2/CRF-BP, CRF-induced calcium fluorescence; inhibition, % at 11.8 µM;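 active means inhibition of the ligand-induced calcium signal above about 50% at the single tested concentration, limit read from the data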
# FAS-TE conf – confirmation of human fatty acid synthase thioesterase inhibitors | shares compounds with FAS TE block | recombinant FAS-TE, OMFH fluorogenic substrate, fluorescence | inhibition, % at 15 µM | 2,300 tested, 45% active | AID 624325;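 active means compounds inhibiting the enzyme by at least 50% at 15 µM in any one of the replicates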;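 further: 0% = enzyme with DMSO only and 100% = wells lacking enzyme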
# Active calls of the source: *; . = not tested or not shown. Most compounds without a hit are left out; they make up all but 3.2% or so of the library.
SMILES,H9c2 protect,FAS TE block,CRFR2-BP ag,PfG6PD inh,aDG glyco act,CRFBP-R2 block,FAS-TE conf
C[C@H](CO)N1C[C@H](C)[C@@H](CN(C)C(=O)NC2CCCC2)Oc2cc(Br)ccc2S1(=O)=O,19.9,-3.6,-2.5,-21.4,0.1,1.0,.
COc1ccc2nc(N=Nc3ccc(N(C)C)cc3)sc2c1,-37.1,0.3,0.0,13.9,-0.3,-0.6,.
Cc1cc(-c2ccccc2)nc(N/N=C/c2ccc([N+](=O)[O-])cc2)n1,53.4*,67.3*,1.2,0.8,0.1,-23.9,46.3*
O=C(OCC(=O)N1CCc2ccccc2C1)c1ccc(Cl)c([N+](=O)[O-])c1,2.3,71.9*,-0.1,12.6,0.0,-3.3,71.3*
COc1cccc(-n2c(CN3CCN(c4cccc(C)c4)C(C)C3)nc3ccc([N+](=O)[O-])cc3c2=O)c1 (stereo unspecified),5.1,80.2*,2.3,39.0,-0.3,-11.1,19.5
CCOC1=C2[C@H](c3cccc(Cl)c3)N(S(=O)(=O)c3ccc(C)cc3)C[C@H]2n2c(=O)n(-c3ccccc3)c(=O)n2C1,-1.1,69.5*,.,.,0.8,.,21.1
COc1ccc(Oc2nccc(-c3ccc(F)cc3)c2C#N)cc1,1.4,-5.6,0.9,-10.7,-0.2,8.1,.
CCN(CC)c1cc2nonc2c2nonc12,-4.8,50.8*,-1.1,4.8,3.2,24.2,44.5*
COCc1cc(C)n(CC(=O)Nc2cc(C)cc(C)c2)c(=O)c1C#N,4.9,-1.8,0.8,1.8,0.2,1.7,.
COc1ccc(S(=O)(=O)N2CCCCC2)cc1NC(=O)c1cccc(S(=O)(=O)N2CC(C)OC(C)C2)c1 (stereo unspecified),1.3,65.3*,0.1,2.9,0.0,6.7,36.1
CCc1ccc(NC(=O)CN(c2ccccc2)S(=O)(=O)N(C)C)cc1,-4.1,0.9,3.7,-1.1,-0.3,-19.5,.
O=C(c1cc(-c2ccccc2)n[nH]1)N1CCc2c([nH]c3ccccc23)C1c1ccccn1 (stereo unspecified),-1.2,18.8,0.3,13.6,0.3,-26.2,.
CC(C)c1ccc(CCNC(=O)c2ccc([N+](=O)[O-])cc2)cc1,-5.3,66.5*,-1.1,-4.8,0.9,17.7,73.0*
CCC[C@H]1CN(c2ccc(Br)cc2)C(=O)[C@@H]1CC(=O)Nc1ccc(OC)cc1,-9.6,26.6,-0.3,5.0,0.2,0.9,.
CCOc1cc(N2CCOCC2)c(OCC)cc1NC(=O)c1ccccc1C,13.2,0.6,-1.1,9.2,-0.4,-6.1,.
O=C(Nc1nc2cc(Cl)ccc2s1)C1CCCN(S(=O)(=O)c2cccc3cccnc23)C1 (stereo unspecified),-0.6,69.1*,1.4,11.8,-0.1,-23.2,13.6
CC(C)(C)c1ccc(OC(=O)Nc2ccc(O)c(C(=O)O)c2)cc1,-14.2,50.3*,-1.6,-15.7,0.0,25.9,63.0*
Cc1c(NS(=O)(=O)c2ccc(NCCN3CCOCC3)c([N+](=O)[O-])c2)c(=O)n(-c2ccccc2)n1C,-2.2,-6.7,-1.2,8.6,0.1,15.9,.
O=C(CCc1ccccc1)NNC(=O)c1ccc(Cl)cc1,1.2,-3.1,-2.2,-10.1,0.0,2.0,.
Cc1nc2ccc([N+](=O)[O-])cc2c(=O)n1Cc1cccc(Br)c1,5.3,45.8,-1.8,-4.0,-0.2,21.6,.
C=CCN1c2ccccc2[C@]23C[C@@H](C(=O)OC)N(C(=O)NC4CCCC4)C2=NC(C(=O)OC)=C(C(=O)OC)[C@H]13,-4.8,74.6*,1.1,-9.1,1.2,6.3,0.0
CCOC(=O)c1ccc(NC(=S)N2CCC(C(N)=O)CC2)cc1,5.8,-13.7,-1.8,-4.4,0.0,-2.5,.
c1ccc(N2CCN(c3nc(-c4cccs4)nc4ccccc34)CC2)cc1,12.6,43.9,-1.2,8.6,-0.3,-14.0,.
CCc1ccc(S(=O)(=O)c2nnn3c2nc(NCCNC(C)=O)c2ccccc23)cc1,9.5,76.7*,0.1,-38.0,0.2,1.6,78.9*
CCN1CCCC1CNC(=O)c1cn(C)c2ccc(S(=O)(=O)N3CCCCCC3)cc2c1=O (stereo unspecified),-14.4,-14.3,1.0,-13.7,0.2,5.8,.
SMILES,H9c2 protect,FAS TE block,CRFR2-BP ag,PfG6PD inh,aDG glyco act,CRFBP-R2 block,FAS-TE conf
O=C(CSc1nc2nc(-c3cccs3)cc(C(F)(F)F)c2c(=O)[nH]1)Nc1c(F)c(F)c(F)c(F)c1F,-24.5,50.2*,-4.1,-47.7,1.1,37.5,26.0
Cc1ccc(S(=O)(=O)N2[C@H](c3ccccc3)CC(=O)[C@@H]3CN(S(=O)(=O)c4ccccc4)[C@H](c4ccccc4)C[C@@H]32)cc1,2.0,83.4*,.,.,-0.3,.,28.1
C#CCN(C[C@H]1[C@H](OC(=O)NCc2ccccc2F)[C@H](OC(=O)NCc2ccccc2F)C[C@H]2C(=O)N(c3ccccc3)C(=O)[C@@H]12)S(=O)(=O)c1ccc(C)cc1,-1.4,54.1*,1.4,-9.9,0.0,-12.4,10.8
COc1ccc(C)cc1S(=O)(=O)n1cnc2ccccc21,-0.8,3.8,-2.6,-15.5,0.0,0.9,.
O=C(NCCOc1ccccc1)c1cc(C(=O)NCCOc2ccccc2)cc([N+](=O)[O-])c1,15.5,75.3*,-1.5,2.9,2.4,30.2,76.6*
COc1ccc2cc(C3CC(c4ccco4)=NN3S(=O)(=O)c3ccccc3)c(Cl)nc2c1 (stereo unspecified),17.4,70.6*,1.6,25.3,-0.1,-0.2,27.0
Cc1cccc(N2C(=O)CC(Sc3nc(-c4ccccc4)c4cc(Cl)ccc4n3)C2=O)c1 (stereo unspecified),-8.8,65.9*,1.4,-8.3,0.1,7.2,28.0
CCc1ccc(C(O)c2ncc(-c3ccc(C)cc3)[nH]2)cc1 (stereo unspecified),-6.4,1.4,.,.,0.0,.,.
O=C(COC(=O)c1ccc(Cl)c([N+](=O)[O-])c1)NC1CCCC1,8.1,74.1*,0.8,1.9,0.1,2.0,64.9*
COc1ccc(-c2cc([N+](=O)[O-])ccc2OCC(=O)N(C)CC(=O)Nc2ccc(C)cc2)cc1,-4.4,60.0*,-1.4,9.2,-0.4,-6.8,64.0*
CC(C)Cn1c(N)c(C(=O)COC(=O)CCc2nc3ccccc3s2)c(=O)n(C)c1=O,-16.0,7.8,-2.3,7.7,1.6,6.1,.
CC(C)(C)n1ncc2c(=O)n(Cc3cc(F)c(Cl)cc3Cl)cnc21,-4.5,52.0*,4.5,10.6,1.6,0.4,34.8
CC(C)CC1NC(=O)c2cc3ccccc3cc2-n2c1nc1ccc(Cl)cc1c2=O (stereo unspecified),-24.8,73.8*,0.8,-22.8,-0.1,-28.9,29.9

# Assay outcomes as filed in PubChem BioAssay.
